DTT redox prof: compounds producing H2O2 with reducing agent – biochemical, NIH compound library profiling, artefact control for MLSCN library redox annotation, primary screen; AID 878; actives 0.03% (n = 200,000); activation, % at 10 µM; DTT-dependent redox cycling H2O2, phenol red/HRP absorbance; 100% = 100 µM peroxide control, 0% = buffer;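 active = activation of at least 50% relative to the plate's high and low controls in the primary single-dose screen; inactive = activation below 50%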;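 note: compound incubated with DTT at 0.8 mM final as the reducing agent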
HSV augment: HSV replication enhancement; HSV replication augmentation in cells, fold increase; maximum fold increase; actives 0.005% (n = 220,000); in the data active = maximum fold increase above about 1.5; inconclusive = no clear call, values can overlap the other calls; tested in PC3 cells
Hsp70 activator: switches on Hsp70 transcription. HeLa Hsp70 promoter luciferase reporter, luminescence; scaled: vehicle 0, proteasome-inhibitor control 100%. activation, % at 10 µM. actives 0.04% (n = 200,000);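 active = activation above the mean across all tested compounds plus 3 SD, cutoff set per campaign, cut at about 5.5% in these data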
Wee1 stabilizer: blocks degradation of human Wee1 kinase; P30291; HeLa Luc-Wee1K328M stability, luciferase luminescence; 100% = proteasome inhibitor MG132 effect; reporter increase, % at 5 µM; actives 1.2% (n = 220,000);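 active = activation above the mean of all tested compounds plus 3 SD, set per screening run, cut at about 8.8% in these data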;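 note: cells exposed to compound for 20 h before luminescence read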
Target sequence (P30291 whole entry K328M): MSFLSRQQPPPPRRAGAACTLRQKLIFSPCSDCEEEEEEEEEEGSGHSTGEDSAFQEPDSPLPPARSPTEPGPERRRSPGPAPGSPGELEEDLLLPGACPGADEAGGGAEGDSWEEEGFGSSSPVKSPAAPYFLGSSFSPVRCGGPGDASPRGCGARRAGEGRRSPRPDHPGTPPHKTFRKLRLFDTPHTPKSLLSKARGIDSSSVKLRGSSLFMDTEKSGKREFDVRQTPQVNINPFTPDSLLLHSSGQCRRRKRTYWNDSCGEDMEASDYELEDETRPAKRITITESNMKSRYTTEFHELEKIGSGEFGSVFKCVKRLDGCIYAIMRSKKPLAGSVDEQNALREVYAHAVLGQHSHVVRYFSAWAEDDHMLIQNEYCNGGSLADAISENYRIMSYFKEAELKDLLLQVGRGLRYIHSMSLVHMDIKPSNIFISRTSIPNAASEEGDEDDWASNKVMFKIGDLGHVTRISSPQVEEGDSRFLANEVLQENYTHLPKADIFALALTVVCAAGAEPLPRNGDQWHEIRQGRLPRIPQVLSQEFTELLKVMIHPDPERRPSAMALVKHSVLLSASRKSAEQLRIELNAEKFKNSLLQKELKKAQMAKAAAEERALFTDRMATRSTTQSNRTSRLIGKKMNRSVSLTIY
p97 ATPase inh: inhibitors of human p97 ATPase; recombinant p97 ATPase, Kinase-Glo ATP luminescence, 3 h; P55072; inhibition, % at 8 µM; actives 0.42% (n = 220,000); in the data active = inhibition above about 15%
Redox H2O2 DR: generates H2O2 by DTT-dependent redox cycling, confirmed in dose response | actives 40% (n = 60) | shares compounds with DTT redox prof | AID 1234 | phenol red-HRP absorbance | EC50, µM;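 active = EC50 under a set limit for hydrogen peroxide production with the reducing agent DTT present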
Hsp70 act DR: dose response of Hsp70 transcriptional activators; shares compounds with Hsp70 activator; HeLa hsp70.1pr-luc reporter, luciferase luminescence; calls only at 99 µM; actives 10% (n = 70); AID 1252;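 active = over 50% activation at some tested dose; inactive = under 50% activation at every tested dose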
Wee1 degr conf: confirmation of human Wee1 degradation inhibitors; shares compounds with Wee1 stabilizer; HeLa Luc-Wee1K328M degradation, luminescence; vehicle 0%, proteasome-blocked wells 100%; activation, % at 5 µM; actives 4% (n = 1,100); AID 1410; in the data active = activation above about 8.9%
p97 confirm: human p97 ATPase inhibition, confirmation | shares compounds with p97 ATPase inh | recombinant p97 ATPase, Kinase-Glo ATP luminescence | inhibition, % at 8 µM | actives 44% (n = 760);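 active = percent inhibition of p97 ATPase above a set limit, the primary screen's mean plus 3 SD, cut at about 15% in these data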
Numbers stand for hits; 0 = inactive; ? = inconclusive; - = no result shown; + = active, no number; ! = a repeat was not active. Only some compounds are listed: those with a hit (about 1.6% of all), similar ones and a draw of the others.

SMILES | DTT redox prof | HSV augment | Hsp70 activator | Wee1 stabilizer | p97 ATPase inh | others
C/C(=N\N1CCCCCC1)c1c(O)n(C)c(=O)n(C)c1=O | - | 0 | - | 0 | 0
CC/C(=N\NC(=O)c1ccccc1)c1c(O)n(Cc2ccccc2)c(=O)[nH]c1=O | - | 0 | - | 10 | 0
CCCCn1c(NS(=O)(=O)c2ccccc2)c(C(=O)OCC)c2nc3ccccc3nc21 | 167 | 0 | 0 | 0 | 21 | Redox H2O2 DR=0;p97 confirm=0
CC12CN3CC(C)(CN(C1)C3c1ccco1)C2=O (stereo not drawn) | 0 | 0 | 0 | 9.3 | 0
C[C@@H](N)Cc1cnc[nH]1 | - | 0 | - | - | -
COc1ccc(N=Nc2c(O)[nH]c(=S)[nH]c2=O)cc1 | 0 | 0 | 0 | 9.8 | 0
CC1=NN(c2ccccc2)C(=O)C1/C=C1\C(=O)NC(=O)N(c2ccc(C)c(C)c2)C1=O (stereo not drawn) | 0 | - | 0 | 0 | 0
CCCCn1c(NC(=O)c2ccc(Br)o2)c(C(=O)OCC)c2nc3ccccc3nc21 | 0 | 0 | 0 | 0 | 17
O=c1[nH]c(=S)n(C2CC2)c(O)c1/C=N/Nc1cccc2ccccc12 | 0 | ? | 0 | 8.9 | 0
CC(=O)O[C@@H]1/C=C/[C@](C)(O)C[C@@H](C)C/C=C/[C@H]2[C@H](O)[C@@](C)(O)[C@@H](C)[C@H]3[C@H](Cc4ccccc4)NC(=O)[C@@]312 | - | 0 | - | - | -
Cc1ccc(-c2nn(Cc3ccccc3)cc2C=O)cc1C | 0 | 0 | 0 | 0 | 0
O=[N+]([O-])/C=C1\NCCN1Cc1ccc(Cl)nc1 | 0 | 0 | 0 | 9.6! | 0
CC(=O)OC1(c2ccccc2)CC(C(C)(C)C)CN(C(C)(C)C)C1 (stereo not drawn) | 0 | 0 | 0 | 14 | 0 | Wee1 degr conf=0
Cc1ccsc1C(=O)C1CCCN(Cc2cnc(N)nc2)C1 (stereo not drawn) | - | 0 | - | 9.6 | 0
COC(=O)C[C@]1(C(=O)OC)CN(C#N)N(c2ccc(Cl)cc2)C12c1ccccc1-c1ccccc12 | 0 | 0 | 12 | 0 | 0 | Hsp70 act DR=0
COc1ccccc1N1CCN(Cc2ccc(F)cc2)CC1 | 0 | - | 0 | 14 | 0 | Wee1 degr conf=0
COc1ccc(CN2CCN(c3ccccc3F)CC2)cc1O | 0 | 0 | 0 | 0 | 0
NS(=O)(=O)c1cccc(N2CCNCC2)c1 | 0 | 0 | 0 | 0 | 0
c1nc2nc3c(c(N4CCNCC4)n2n1)CCCC3 | - | 0 | - | 0 | 0
Cc1ccsc1C(=O)C1CCCN(Cc2cnn(C(C)C)c2)C1 (stereo not drawn) | 0 | 0 | 0 | 0 | 0
O=C(O)c1ccc2c(c1)C1C(Cl)C(Sc3ccccc3[N+](=O)[O-])CC1C(c1cccc([N+](=O)[O-])c1)N2 (stereo not drawn) | 0 | 0 | 0 | 0 | 15
Cc1ccc(/C=C2/C(=O)NC(=O)N(C)C2=O)cc1 | 0 | 0 | 0 | 8.9 | 0
CN(C)C1(CNC(=O)c2ccc(Cl)c(S(=O)(=O)NCc3ccco3)c2)CCCCC1 | 0 | 0 | 0 | 15 | 0
COc1cc(N2CCOCC2)ccc1/C=C1\C(=O)NC(=O)N(C2CCCCC2)C1=O | 0 | 0 | 0 | 0 | 0
CC(=O)OC1N=C(c2ccccc2)c2cc(C)ccc2NC1=O (stereo not drawn) | 0 | 0 | 0 | 0 | 0
SMILES | DTT redox prof | HSV augment | Hsp70 activator | Wee1 stabilizer | p97 ATPase inh | others
Cc1ccc2[nH]c(=S)n(-c3cccnc3)c(=O)c2c1 | - | 0 | - | 0 | 0
O=c1c2ccccc2[nH]c(=S)n1-c1cccnc1 | - | 0 | - | 9.7 | 0
Cc1ccccc1-n1c(/C=C/c2ccccn2)nc2ccccc2c1=O | - | 0 | - | 0 | 0
CCOC(=O)c1[nH]c(C)c(C(=O)N2CCC3(CC2)OCCO3)c1C | 0 | 0 | 0 | 0 | 0
O=C(O)c1cccc2c1NC(c1cccc([N+](=O)[O-])c1)C1CC(Sc3ccccc3[N+](=O)[O-])C(Cl)C21 (stereo not drawn) | 0 | 0 | 0 | 0 | 0
Cc1cc(C(=O)CS(=O)(=O)c2ccccc2)cc(C)c1OC(=O)N(C)C | 0 | 0 | 0 | 10 | 0
Clc1ccc(Cn2ccnc2)cn1 | 0 | 0 | 0 | 0 | 0
CN1CCN(Cc2nc3ccccc3n2C)CC1 | 0 | 0 | 0 | 0 | 0
CC(NCc1ccc(Cl)cc1)C(O)c1ccccc1 (stereo not drawn) | 0 | 0 | 0 | 8.9 | 0
Cc1ccc(-c2nn(Cc3ccccc3)cc2C=O)cc1 | 0 | 0 | 0 | 9.1 | 0
CC(NCc1ccc(Cl)cc1Cl)C(O)c1ccccc1 (stereo not drawn) | 0 | 0 | 0 | 0 | 0
COc1cc(CN=C(C)c2c(O)n(C)c(=O)n(C)c2=O)cc(OC)c1 | - | 0 | - | 9.0 | 0
COC(=O)C1C2c3ccccc3OC1(C)N=c1s/c(=C/c3cn(C)nc3C)c(=O)n12 (stereo not drawn) | 0 | 0 | 0 | 0 | 0
CN1C2CCC1/C(=C/c1ccccn1)C(=O)/C2=C\c1ccccn1 | 0 | 0 | 18 | 21 | 0 | Hsp70 act DR=+
CC12CN3CC(C)(CN(C1)P3(=O)Oc1ccccc1)C2=O (stereo not drawn) | 0 | 0 | 0 | 0 | 0
CCOc1ccc([N+](=O)[O-])cc1CNCCc1ccccc1 | 0 | 0 | 0 | 11 | 0 | Wee1 degr conf=0
CCOc1ccc(N2C(=O)NC(=O)/C(=C/c3cnc(SC)nc3)C2=O)cc1 | 0 | 0 | 0 | 10 | 0
Cc1nn(C2CCOC(C)(C)C2)c2c1C(c1ccc3c(c1)OCO3)SCC(=O)N2 (stereo not drawn) | 0 | 0 | 0 | 11 | 0
Cc1ccc(C(=O)Nc2ccc(-n3ccnc3P(=O)(O)c3ccccc3)cc2)cc1 | 0 | 0 | 0 | 0 | 0
Cn1c(NN=O)nc2ccccc21 | 0 | 0 | 0 | 15 | 0 | Wee1 degr conf=0
CC1(C)C(C(=O)NCc2ccco2)C1(C)C | 0 | 0 | 0 | 0 | 0
CC(C)CC12CN3CCN(CC(C3)/C1=N/O)C2 | 0 | 0 | 0 | 0 | 0
CCOc1ccc(Cl)cc1CNCCc1ccccc1F | - | 0 | - | 0 | 0
CC(=NCc1ccc(F)cc1)c1c(O)n(C)c(=O)n(C)c1=O | 0 | 0 | 0 | 0 | 0
CN(C)/C=c1\sc2c(C#N)cc(C(=O)c3ccc(Br)cc3)n2c1=O | 0 | 3.4 | 0 | 0 | 0
CNC(=O)c1cccn(Cc2cc(C(F)(F)F)cc(C(F)(F)F)c2)c1=O | 0 | 0 | 0 | 0 | 0
Cc1ccc(S(=O)(=O)CC(=O)c2cc(C)c(OC(=O)N(C)C)c(C)c2)cc1 | 0 | 0 | 0 | 0 | 0

High-throughput results (PubChem)
